Screening results from PubChem BioAssay.
POLB inh: DNA polymerase beta (human) inhibition. P06746. Pol beta primer extension/strand displacement, fluorescence kinetic. Potency, µM (doses to about 114 µM), most hits filed as inhibitors. actives 1.3% (n = 340,000). AID 485314
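10 nM enzyme + cpd, 15 min RT; start with substrate 50 nM final; read 0 min and after 10 min RT. Corrected, normalized data; 4-parameter Hill curve fit.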
POLI inh: inhibitors of human DNA polymerase iota | Q9UNA4 | Potency, µM (series often up to 115 µM), most hits filed as inhibitors | actives 1% (n = 390,000) | Pol iota fluorescent replication assay, 10 min
Target sequence (Q9UNA4 whole entry, looked up): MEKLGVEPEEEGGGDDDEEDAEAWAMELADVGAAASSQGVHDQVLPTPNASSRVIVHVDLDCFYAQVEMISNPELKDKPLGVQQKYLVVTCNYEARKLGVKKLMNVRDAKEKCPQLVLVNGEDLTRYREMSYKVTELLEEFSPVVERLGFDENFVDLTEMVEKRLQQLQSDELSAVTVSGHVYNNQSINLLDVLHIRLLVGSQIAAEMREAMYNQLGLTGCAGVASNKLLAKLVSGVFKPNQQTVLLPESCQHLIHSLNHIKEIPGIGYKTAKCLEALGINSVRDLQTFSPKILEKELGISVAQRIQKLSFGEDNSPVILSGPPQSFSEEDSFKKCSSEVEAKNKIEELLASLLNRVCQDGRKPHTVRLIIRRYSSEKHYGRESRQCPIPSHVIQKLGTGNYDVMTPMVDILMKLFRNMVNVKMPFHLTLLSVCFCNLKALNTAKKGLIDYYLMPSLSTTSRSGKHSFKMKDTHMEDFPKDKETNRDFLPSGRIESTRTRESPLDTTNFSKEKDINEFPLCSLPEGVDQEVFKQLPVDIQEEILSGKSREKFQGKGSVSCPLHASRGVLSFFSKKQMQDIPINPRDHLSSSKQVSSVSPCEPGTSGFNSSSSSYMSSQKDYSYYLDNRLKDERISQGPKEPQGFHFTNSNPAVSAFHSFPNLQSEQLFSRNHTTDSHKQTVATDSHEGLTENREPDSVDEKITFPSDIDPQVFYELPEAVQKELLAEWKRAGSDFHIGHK
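Pol iota at 10 nM preincubated 15 min with compounds at room temperature; reaction started with fluorescent substrate, 50 nM final. Fluorescence read kinetically at 0 and 10 min; buffer-only wells as negative control.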
Pol eta inh: inhibitors of human DNA polymerase eta | Potency, µM (series often up to 114 µM), hits mostly inhibitors | actives 1.2% (n = 390,000) | recombinant Pol eta, fluorescent DNA replication assay | AID 588591
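Fluorescent replication assay: 50 nM final substrate added after a 15 min room-temperature compound preincubation with 10 nM enzyme. Signal taken at 0 min and again at 10 min.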
POLK inh: DNA polymerase kappa (human) inhibition; Potency, µM (top dose mostly 107 µM), hits mostly inhibitors; actives 0.53% (n = 400,000); purified Pol kappa, fluorescent DNA synthesis assay, 10 min; Q9UBT6
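Pol kappa 10 nM + cpd, 15 min RT; start w/ substrate 50 nM final; fluorescence kinetic read, 0 and 10 min. Neg ctrl: buffer, no enzyme.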
WRN helicase inh: inhibitors of human WRN helicase | Potency, µM (highest dose often 114 µM), most hits filed as inhibitors | AID 651768 | WRN helicase unwinding, fluorescent forked duplex, kinetic | Q14191 | actives 0.46% (n = 360,000); also: nearly all actives have a fitted effect of over 55% in size
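WRN at 20 nM final preincubated with compound 15 min at room temperature; reaction started with 100 nM fluorophore/quencher forked duplex oligonucleotide and 2 mM ATP final. Unwinding followed kinetically by red fluorescence (ex 525, em 598 nm).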
FEN1 inhibitor: human FEN1 inhibition. P39748. Recombinant FEN1 flap cleavage, fluorescence, 15 min. Potency, µM (series often up to 114 µM), actives largely listed as inhibitors. actives 0.35% (n = 390,000). AID 588795; also: nearly all actives have a fitted effect of over 65% in size
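Potency values derive from four-parameter Hill fits of normalized qHTS data. The reaction used 10 nM FEN1 preincubated 15 min at room temperature with compound, then 50 nM DNA substrate, read at 0 and 15 min.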
Hits are given with their value; n = inactive; u = inconclusive; x = no result given; ! = not active in a repeat; [ ] = another dose, or the depositor's remark. This is a sample that favours compounds with a hit; in the whole collection about 2.4% have one here. Calls follow the shape of the dose curve; as a rule, active = well fitted curve in the direction sought with a large enough effect; inconclusive = small, poorly fitted or top-dose-only effect, or another doubt; inactive = no such curve, though single readings can be large; an effect the other way counts as inactive or inconclusive.

SMILES	POLB inh	POLI inh	Pol eta inh	POLK inh	WRN helicase inh	FEN1 inhibitor
C[C@@](N)(Cc1ccc(O)c(O)c1)C(=O)O	x	x	x	3.5µM!	x	x
O=C(O)C1CCNCC1	n	n	n	n	x	x
CCOC(=O)C1=C(C)NC(=O)CC1c1cc2c(cc1[N+](=O)[O-])OCO2 (stereo not drawn)	n	n	n	n	n	n
CCOC(=O)c1c(SCC(=O)Nc2cc(Cl)cc(Cl)c2)nc(=O)[nH]c1C	n	n	n	n	x	n
COc1cc(/C=C2\C(=O)N(c3ccccc3)N=C2C)ccc1Oc1ccc([N+](=O)[O-])cc1[N+](=O)[O-]	n	2µM	u	n	n	n
CC(C)C[C@H](NC(=O)[C@H](CC(C)C)NC(=O)[C@H](CCC(N)=O)NC(=O)[C@H](CO)NC(=O)[C@@H]1CCCN1C(=O)[C@H](CO)NC(=O)[C@H](CO)NC(=O)[C@@H](NC(=O)[C@H](Cc1cnc[nH]1)NC(=O)[C@H](CCC(=O)O)NC(=O)[C@H](Cc1ccc(O)cc1)NC(=O)[C@H](CCCCN)NC(=O)[C@H](CCC(N)=O)NC(=O)[C@H](Cc1ccc(O)cc1)NC(=O)[C@H](CC(=O)O)NC(=O)[C@@H](NC(=O)[C@@H]1CCCN1C(=O)[C@H](CC(=O)O)NC(=O)[C@H](CC(N)=O)NC(=O)[C@H](CC(=O)O)NC(=O)CNC(=O)[C@H](CC(=O)O)NC(=O)[C@@H]1CCCN1C(=O)[C@H](CCC(N)=O)NC(=O)[C@H](Cc1ccc(O)cc1)NC(=O)[C@H](C)NC(=O)[C@H](Cc1c[nH]c2ccccc12)NC(=O)[C@H](Cc1ccccc1)NC(=O)[C@@H](NC(=O)[C@@H](N)CO)[C@@H](C)O)[C@@H](C)O)[C@@H](C)O)C(=O)N[C@@H](C)C(=O)N1CCC[C@H]1C(=O)NCC(=O)N[C@@H](CC(=O)O)C(=O)N[C@@H](Cc1ccc(O)cc1)C(=O)O	x	x	x	n	x	x
O=c1cc(CN2CCN(c3ccccc3O)CC2)nc2sccn12	u	44.7µM	20µM	n	n	n
O=C(c1cnn2c1NC(=C1CC1)C=C2C(F)F)N1CCc2ccccc21	x	n	x	n	x	n
COc1ccc(CN2C(=O)N(c3ccccc3)C(=O)C2c2ccccc2)cc1COc1ccc(NC(C)=O)cc1 (stereo not drawn)	x	u	x	n	x	n
O=C(/C=C/c1ccccc1)c1ccc2ccccc2c1	x	22µM	n	n	n[11.6 µM]	n
CCCN1CNc2c(c(=O)[nH]c(=S)n2CCc2cc(Cl)ccc2Cl)C1	x	n	x	n	x	n
CCOc1ccc(NC(=O)CC2C(=O)N(c3ccc(F)cc3)C(=O)N2Cc2ccc(OC)c(OC)c2)cc1 (stereo not drawn)	n	n	n	n	x	n
COc1cccc(-c2nc(SCc3cccc(Br)c3)n3[nH]c(=O)cc3n2)c1	13µM	u	u	n	x	n
CCCOC(=O)C1=C(C)CS[C@@H]2[C@H](NC(=O)COc3ccccc3)C(=O)N12	x	n	x	n	x	n
C=CCn1c(SCC(=O)Nc2cc(C)on2)nnc1-c1ccccc1OC	x	n	n	n	n	n
Cc1ccc(Cn2cccc2/C=C2/C(=N)N3C=CSC3=NC2=O)cc1	n	u	70.8µM	n	n	n
CN(C)CCOc1nc(-c2ccccc2)nc2c1oc1ccccc12	45µM	u	u	n	n	50µM
COc1cc2[nH]c3c(=O)n(CCN4CCCCC4)cnc3c2cc1OC	n	n	n	22.4µM	n	n
CCn1c(SCC(=O)N2c3ccccc3Sc3ccccc32)nnc1-c1ccco1	45µM	n	n	n	n	n
Cc1ncc(CO)c2c1Oc1nc(-c3ccccc3F)nc(SCC(=O)N(C)c3ccccc3)c1C2	n	u	79µM	n	n	n
COc1ccc(/C=C2\C(=O)ON=C2c2cccc([N+](=O)[O-])c2)cc1	n	x	x	x	x	x
CC(=O)Nc1ccc(/C=C/c2ccnc3ccccc23)cc1[N+](=O)[O-]	x	n	x	n	x	n
Nc1c(C(=O)Nc2ccc(S(=O)(=O)N3CCCC3)cc2)sc2nc3ccc(OC(F)(F)F)cc3cc12	28µM	u	40µM	n	u	n
O=C(CSc1ccc2nnc(-c3ccc(F)cc3)n2n1)NCc1ccco1	u	u	n	n	n	n
CN1CCN(S(=O)(=O)c2cccc(C(=O)Nc3sccc3C(N)=O)c2)CC1	x	45µM	45µM	u	n[11.6 µM]	n
SMILES	POLB inh	POLI inh	Pol eta inh	POLK inh	WRN helicase inh	FEN1 inhibitor
Cc1ccccc1C(=O)Nc1ccccc1C(=O)N1CCC(C)CC1	n	n	n	n	n	89µM
CCOC(=O)Cc1ccc(NC(=O)N2CCOc3ccc(C)cc32)cc1	n	n	n	n	x	n
O=C(O)c1cc(NCc2cc(O)ccc2O)ccc1O	x	18µM	x	50µM	x	8.9µM
O=C1CSC(=S)N1/N=C/c1ccc2c(c1)OCCO2	n	u	n	n	n	n
COc1ccccc1-c1nn2c(-c3ccco3)nnc2s1	14.1µM	u	n	n	n	n
CCN1CCN(C(c2ccc(SC)cc2)c2c(O)cc(C)n(CCOC)c2=O)CC1 (stereo not drawn)	n	n	n	n	x	n
CN(C)CCN(C(=O)/C=C/c1cccs1)c1nc2c(F)cc(F)cc2s1	39.8µM	u	n	n	n	n
CN(C)/C=C/C(=O)c1ccc(-c2ccc(Cl)cc2Cl)o1	31.6µM	n	n	n	n	n
CSc1nc(=S)c2[nH]c(=S)[nH]c2[nH]1	n	14.1µM	n	n	50.1µM	n
COc1ccc(OC)c(-c2csc(NC(=O)COC(=O)c3ccc(NC(=O)CC#N)cc3)n2)c1	x	28µM	20µM	50µM	u	79µM
CC1CCN(S(=O)(=O)c2ccc3c(c2)CCC(=O)N3CC(=O)Nc2cccc(C#N)c2)CC1	50µM	u	79µM	n	x	n
COc1cc2c(NC3CCN(C)CC3)nc(N3CCCN(C)CC3)nc2cc1OCCCCCCN(C)C	x	u	x	n	x	22µM
Cc1ccc2oc(-c3cccc(NC(=S)NC(=O)c4cccs4)c3)nc2c1	n	n	n	n	n	n
CCc1ccccc1NS(=O)(=O)c1ccc2[nH]cc(C(=O)NC3CCCC3)c(=O)c2c1	u	u	u	n	n	n
Cc1cc(C(=O)COC(=O)c2cc(Cl)ccc2N)c(C)n1Cc1ccco1	39.8µM	u	n	n	n	n
COc1cc(/C=C2/C(=O)NN(c3ccc(Cl)cc3)C2=O)ccc1OC(=O)c1ccco1	u	n	28.2µM	n	39.8µM	n
CC1=C(C(=O)Nc2cccc(C(F)(F)F)c2)C2(CCN(C(C)C)CC2)OC1=O	n	n	n	n	x	n
Cc1cccc(Nc2sc(C(=O)c3cc4cc(Cl)ccc4o3)c(N)c2C#N)c1	10µM	n	u	n	n	n
N#Cc1ccccc1S(=O)(=O)N1CCN(C(=O)C2COc3ccccc3O2)CC1 (stereo not drawn)	x	79.4µM	u	n	u	n
CCc1ccc(NC(=O)CS(=O)CC(=O)Nc2ccc(-n3cnnn3)c(C)c2)cc1 (stereo not drawn)	25µM	n	n	n	n	n
CC12CCC(C/C1=N\N=C1\NC(=O)/C(=C\c3ccc(Cl)cc3)S1)C2(C)C (stereo not drawn)	n	n	50µM	n	u	u
O=C(CN1C(=O)S/C(=C\c2ccccc2)C1=O)Nc1cc([N+](=O)[O-])ccc1O	n	n	79µM	n	n[11.6 µM]	n
O=C(N/N=C\C=C\c1ccc(Br)cc1)c1ccc2c(c1)OCO2	35µM	u	n	n	n	n
COc1ncc2nc(-c3ccccc3)c(=O)n(-c3ccccc3)c2n1	x	x	x	n	x	x
